Shown are actives, neighbours in structure and some others; about 3% of the full set was active somewhere.
GFP derepression – qHTS Assay for Epigenetic Modulators | mouse C127i GFP locus derepression, cytometry, 30 h | Potency, µM (doses to about 46.1 µM) | 68,000 compounds, 0.09% hits | AID 597, 2007
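Derepression screen: silenced CMV-GFP reporter in murine C127i cells, 30 h compound incubation at 37 C, washed cells imaged by laser-scanning cytometer to enumerate GFP-expressing objects of 20 to 120 um.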
ERK AVP inh – qHTS Assay for Inhibitors of the ERK Signaling Pathway using a Homogeneous Screening Assay; Potency, µM (titrated, usually from 57.5 µM), actives largely listed as inhibitors; 72,000 compounds, 0.99% hits; AID 995, 2007; HEK293-V1b, vasopressin-stimulated pERK AlphaScreen; also: nearly all actives have a fitted effect of over 55% in size
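HEK293 cells stably expressing V1b receptor, seeded overnight in 1% FBS, were treated with compounds for 30 min at 37C, then stimulated 5 min with 25 nM vasopressin; phospho-ERK read by AlphaScreen SureFire after lysis.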
HBB splice mod – qHTS Assay for Modulators of Hemoglobin Beta Chain Splicing | 65,000 compounds, 0.06% hits | Potency, µM (top dose mostly 46.1 µM), actives largely listed as activators | HBB splicing reporter cell assay, activation; EGFP reporter with mutant IVS2-654 intron; response scale: normalised to 500 nM splice-correcting PNA
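HeLa cells stably expressing EGFP interrupted by mutant beta-globin intron 2 (IVS2-654), 500/well in 2% FCS. Treated with compound for 2 days at 37C. Splicing correction scored as total well GFP intensity (488 nm excitation, 500-520 nm emission); 500 nM antisense PNA served as control.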
Tau filament bind – qHTS Assay for Tau Filament Binding | Microtubule-associated protein tau (Homo sapiens), P10636 | recombinant tau filaments, thioflavin S fluorescence, 15 h; filaments grown with octadecylsulfate alongside compound | Potency, µM (series often up to 57.1 µM) | 71,000 compounds, 2% hits | AID 596, 2007;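 also: actives lower thioflavin S fluorescence by blocking filaments or displacing dye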
Target sequence (P10636 whole entry, looked up): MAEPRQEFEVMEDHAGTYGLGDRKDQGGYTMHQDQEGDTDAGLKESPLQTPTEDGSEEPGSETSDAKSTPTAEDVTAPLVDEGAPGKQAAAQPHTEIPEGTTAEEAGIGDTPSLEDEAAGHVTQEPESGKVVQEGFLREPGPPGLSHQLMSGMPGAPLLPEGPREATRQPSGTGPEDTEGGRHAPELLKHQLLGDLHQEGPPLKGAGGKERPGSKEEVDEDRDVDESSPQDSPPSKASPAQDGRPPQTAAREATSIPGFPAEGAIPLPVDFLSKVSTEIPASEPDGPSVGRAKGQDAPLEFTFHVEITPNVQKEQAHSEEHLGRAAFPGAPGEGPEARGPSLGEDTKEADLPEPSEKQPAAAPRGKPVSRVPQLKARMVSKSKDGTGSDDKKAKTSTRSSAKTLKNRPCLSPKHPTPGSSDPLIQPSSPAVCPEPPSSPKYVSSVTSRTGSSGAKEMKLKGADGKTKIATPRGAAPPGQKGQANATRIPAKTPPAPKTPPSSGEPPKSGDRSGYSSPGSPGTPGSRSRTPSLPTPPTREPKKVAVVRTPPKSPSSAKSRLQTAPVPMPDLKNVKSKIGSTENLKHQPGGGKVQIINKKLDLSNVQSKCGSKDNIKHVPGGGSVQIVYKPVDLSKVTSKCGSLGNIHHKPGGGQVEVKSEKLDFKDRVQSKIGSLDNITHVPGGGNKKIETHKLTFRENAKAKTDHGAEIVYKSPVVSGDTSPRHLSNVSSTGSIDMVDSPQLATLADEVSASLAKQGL
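Read-out: ThS fluorescence, 450 nm excitation/510 nm emission; lower signal marks blocked filament formation or displaced dye. Tau at 1 uM with 30 uM ODS, 10 uM ThS, 5 mM DTT, 100 mM NaCl, 10 mM HEPES pH 7.4; 15 h, 37 C.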
Hsp90 Hop PPI – qHTS Assay for Disrupters of an Hsp90 Co-Chaperone Interaction. Hsp90 C-terminal peptide / TPR2A (Hop) interaction, human. AlphaScreen TPR2A-His6 binding biotin-Hsp90 C-terminal peptide. Potency, µM (top dose mostly 57 µM). 71,000 compounds, 0.44% hits. AID 595, 2007; active = well fitted curve in either direction with a large enough effect; inconclusive = small, poorly fitted or top-dose-only effect, or another doubt
UbGFP stabilizer – Ubiquitin-GFP Assay; Ubiquitin-GFP reporter cells, proteasome inhibition, GFP fluorescence; response scale: untreated = 0%, 10 µM MG-132 = 100%; 67,000 tested, under 10 active; AID 526, 2006; Potency, µM (doses to about 45.9 µM), most hits filed as activators; active = well fitted activation curve with a large enough effect, not every such curve was filed as active; inconclusive = small, poorly fitted or top-dose-only effect, or another doubt; inactive = no such curve, though single readings can be large or run the other way
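U2OS cells stably expressing ubiquitin(G76V)-GFP, seeded overnight in 0.5% FBS medium, were exposed to compounds (qHTS, 46 uM to 2.9 nM) for 4 hr at 37 °C. GFP-positive cells were counted by laser cytometry (488 ex/515 em), normalized between basal and 10 uM MG-132.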
Of the large screens only hits and unclear results are named; the others gave an inactive call; ! = a repeat was not active. Unless noted, calls follow the shape of the dose curve; as a rule, active = well fitted curve in the direction sought with a large enough effect; inconclusive = small, poorly fitted or top-dose-only effect, or another doubt; inactive = no such curve, though single readings can be large; an effect the other way counts as inactive or inconclusive.

COc1ccc(O[C@H]2C=C[C@@H](c3ccccc3)O[C@@H]2CON=C(C)C)cc1	none (no result: GFP derepression, Tau filament bind, Hsp90 Hop PPI, UbGFP stabilizer)
Nc1nnc(N2CCCCC2)s1	none (no result: UbGFP stabilizer)
c1ccc(-c2cc(-c3nc(-c4cccnc4)no3)c3ccccc3n2)cc1	Tau filament bind 4µM
CC1=C(/C=C/C(C)=C/C=C/C(C)=C/C=C/C=C(C)/C=C/C=C(C)/C=C/C(=O)[C@]2(C)CC(O)CC2(C)C)C(C)(C)CC(O)C1 (stereo partly specified)	none (no result: GFP derepression, HBB splice mod, Tau filament bind, Hsp90 Hop PPI, UbGFP stabilizer)
CCOc1ccccc1N1CCN(S(=O)(=O)c2cccc3nsnc23)CC1	ERK AVP inh inconclusive, Tau filament bind 20µM
O=C1CCC(c2ccccc2)=NN1c1nc2ccccc2s1	none
C[N+](C)(C)CC(=O)N/N=C\c1ccncc1	none
Cc1ccccc1C(=O)N1CCN(c2ccc(NC(=O)c3ccco3)cc2Cl)CC1	ERK AVP inh 32µM
O=C(c1cc2nc(-c3ccco3)cc(C(F)(F)F)n2n1)N1CCN(c2ccccc2)CC1	Tau filament bind 10µM
O=C1SC(c2ccccc2)=N/C1=C/c1ccco1	Tau filament bind 25.1µM
Cc1cccc(N2C(=O)c3cccc4c(N(C)CCO)ccc(c34)C2=O)c1	HBB splice mod 20µM
O=C(O)NCC1CCCCC1 (tested in a mixture with another compound)	none
COc1cccc(Nc2ncc3nc(-c4cc(F)cc(F)c4)c(=O)n(CCC#N)c3n2)c1	HBB splice mod inconclusive, Tau filament bind 0.79µM
C=CCSc1nc2c(c(=O)n(C)c(=O)n2C)n1CC	none
CCc1ccc(CNc2ccc(O)cc2)cc1	ERK AVP inh inconclusive, Tau filament bind 10µM
COc1cccc2c1[C@@H]1CN(CCCCn3c(=O)[nH]c4c(sc5ncc(-c6ccccc6)nc54)c3=O)C[C@H]1CO2	ERK AVP inh inconclusive, Tau filament bind inconclusive, Hsp90 Hop PPI inconclusive
COc1ccccc1-c1ccc2ncnc(N3CCNCC3)c2c1	none
COC(=O)c1[nH]c2ccc(C)cc2c1NC(=O)Nc1ccccc1OC	none
c1cncc(-c2nccc(NCc3cccs3)n2)c1	ERK AVP inh 31.6µM
COc1ccc(Cc2nc(-c3ccccc3)no2)cc1	none
c1coc(CN=C2NC(=NCc3ccco3)c3ccccc32)c1	Tau filament bind 10µM
Cc1cccc(-n2c(=O)[nH]c3c(C(N)=O)nc(C(C)C)nc32)c1	Tau filament bind 16µM
CC1CCN(CC[C@@H]2CCCN2S(=O)(=O)c2cccc(O)c2)CC1	none
O=c1oc2c(O)c(O)cc3c(=O)oc4c(O)c(O)cc1c4c23	ERK AVP inh 20µM!, Tau filament bind inconclusive, Hsp90 Hop PPI 32µM (no result: HBB splice mod)
Cc1cc(-c2nn3c(-c4ccccc4)nnc3s2)c2ccccc2n1	none
COCCn1c(SCc2csc(-c3ccccc3)n2)nc2ccccc21	ERK AVP inh 25.1µM, Hsp90 Hop PPI inconclusive
NCCO	none (no result: GFP derepression, UbGFP stabilizer)
CCN1C(=O)c2cccc3c(NC(=O)c4ccc5c(c4)OCCO5)ccc1c23	GFP derepression 13µM
CCC(=O)c1ccc(OCC(=O)Nc2nn3cnnc3s2)cc1	ERK AVP inh 31.6µM
N=C1[C@@H](O)[C@]2(I)c3ccccc3N3C(=N)[C@H](O)[C@@H]4c5ccccc5N1[C@@H]4[C@@H]32	Tau filament bind 1µM
CCN(CC)CCNc1ccc(CO)c2sc3ccccc3c(=O)c12	Tau filament bind 3.98µM
